# Measurements from PubChem BioAssay AID1851 (National Center for Advancing Translational Sciences (NCATS), 2009).
# Values joined by “and” are separate entries in the source; they are usually repeats but may differ in a detail not shown here. Equal values may be shown once. In all, about 16,000 compounds went through this assay and about 5,800 (36%) were called active. Roughly 23% stayed inconclusive and do not appear here. The list shows a part of the results. Values without a mark were called inactive. Calls follow the shape of the dose curve; as a rule, active = well fitted curve in the direction sought with a large enough effect; inconclusive = small, poorly fitted or top-dose-only effect, or effect the other way; inactive = no such curve, though single readings can be large or run the other way.
# Biological target: Cytochrome P450 2C19 (Homo sapiens) (UniProt P33261)
# Assay: Cytochrome panel assay with activity outcomes
# Settings: recombinant CYP, pro-luciferin dealkylation, luminescence, p450-cyp2c19; series mostly up to 57.1 µM; activity, negative = inhibition: at the top concentration
# % is scaled to controls: 0 for no effect and ±100 for the full control effect.
# Chain of Cytochrome P450 2C19 (Homo sapiens) (P33261 whole entry, looked up): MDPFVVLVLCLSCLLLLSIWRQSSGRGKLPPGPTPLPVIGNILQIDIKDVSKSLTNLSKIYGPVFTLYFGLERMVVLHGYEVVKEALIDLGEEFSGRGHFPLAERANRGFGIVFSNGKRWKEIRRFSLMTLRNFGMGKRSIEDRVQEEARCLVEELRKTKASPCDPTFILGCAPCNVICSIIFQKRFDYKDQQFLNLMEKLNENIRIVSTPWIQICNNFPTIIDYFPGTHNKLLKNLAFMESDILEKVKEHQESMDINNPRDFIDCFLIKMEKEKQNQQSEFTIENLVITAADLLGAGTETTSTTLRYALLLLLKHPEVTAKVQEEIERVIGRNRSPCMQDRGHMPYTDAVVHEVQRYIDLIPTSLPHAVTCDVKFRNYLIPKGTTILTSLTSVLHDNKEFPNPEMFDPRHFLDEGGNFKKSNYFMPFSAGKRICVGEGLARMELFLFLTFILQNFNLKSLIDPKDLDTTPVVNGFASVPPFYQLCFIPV
Compound,AC50,"activity, negative = inhibition"
O=C(NNC(=S)NC(=O)c1cccnc1)c1ccccc1,–,-21.7%
C[N+](C)(C)CC(=O)O,–,10.6%
CN(c1ccccc1)c1nc(-n2ccnc2)nc(-n2ccnc2)n1,1.78 µM (active),–
COc1cc(CNCc2cccs2)ccc1OCC(=O)NC(C)(C)C,14.1 µM (active),–
C=C(C)CN(CC#N)CC(=C)C,–,27.9% [at 11.4 µM]
C=CCOc1c2ccc(C(=O)NC3CCCc4ccccc43)cc2nn1C (configuration not stated),–,-27.6%
CN=C(NC#N)Nc1ccc(C2=NNC(=O)C[C@@H]2C)cc1,–,-25.2%
CC(C)CN1CC2(CCN(C(=O)c3cccc(F)c3)CC2)C1,–,19.3%
COc1ccc2nc(NCN3C(=O)c4ccccc4C3=O)sc2c1,2.51 µM (active),–
CC(C)OC(=O)c1cccc(C(=O)Oc2ccc(Br)cc2)n1,–,-3.45%
CCC(=O)N[C@@H]1Cc2ccccc2[C@@H](c2ccccc2)C1,7.94 µM (active),–
CCOC(=O)n1c(=O)n(Cc2ccccc2Cl)c2ccccc21,0.282 µM (active),–
Cc1ccccc1-c1cncnc1N(C)Cc1ccco1,5.01 µM (active),–
COc1cccc(Cn2c(=O)c(-c3cn(C)c4ccccc34)nc3cnc(N4CCOCC4)nc32)c1,–,-44.4%
CCOC(=O)Cn1c(CN(Cc2ccccc2)Cc2ccccc2)nc2c1c(=O)[nH]c(=O)n2C,15.8 µM (active),–
Cc1nc2cnc(N3CCN(C)CC3)nc2n(Cc2ccc(F)cc2)c1=O,–,-36%
COc1ccc2c(c1)Cc1cc(N=[N+]([O-])c3ccc4c(c3)Cc3cc(OC)ccc3-4)ccc1-2,–,-35.1% [at 11.4 µM]
COc1ccc2c(c1)nc(SCC(=O)c1ccc(Br)s1)n2C,0.398 µM (active),–
CN(CCc1ccc(Cl)c(Cl)c1)CCN1CCCCCC1,–,-43.2%
Cn1nc(C(=O)NC2CCCCC2)c2ccccc2c1=O,–,-26%
CN(C)C(=O)c1ccc(-c2cncnc2N2CCNCC2)cc1,–,5.63%
C[N+]1(CCOc2ccc([N+](=O)[O-])cc2)CCOCC1,–,-11.9%
CCCCN1CCC(CCC(=O)c2cc(Cl)c(N)cc2OC)CC1,–,-9.04%
COc1cccc(-c2cc(NCc3ccccc3)ncn2)c1,7.94 µM (active),–
Cc1ccccc1C(=O)c1cccn1CC(=O)NCc1ccco1,11.2 µM (active),–
Cn1c(=O)n(CCC(=O)O)c2ccccc21,–,4.21%

Compound,AC50,"activity, negative = inhibition"
CCc1ccc2c(c1)c(N=NC1=NC(=O)CS1)c(O)n2CC,–,-18.3%
CCCC(=O)N1c2ccccc2C(N(C(C)=O)c2ccccc2)CC1C (configuration not stated),15.8 µM (active),–
O=C1c2ccccc2NC(c2ccc3c(c2)OCO3)N1O (configuration not stated),10 µM (active),–
CCOc1ccc(-n2ccnc2SCC(=O)Nc2nnc(CC)s2)cc1,8.91 µM (active),–
O=C(O)c1c(Cl)c(Cl)c(Cl)c(Cl)c1C(=O)Nc1ccc2cn[nH]c2c1,–,-27.8% [at 11.4 µM]
CCOC(=O)c1[nH]c2cc3c(cc2c1NC(=O)CN1CCC2(CC1)OCCO2)OCO3,–,-16.2%
Cn1c(Oc2ccccc2)c(C=O)c2ccccc21,4.47 µM (active),–
C[C@@H](c1ccccc1)N1C(=O)[C@H]2[C@H]3[C@H](O)[C@H](O)C/C(=N/OC[C@@H](O)COCc4ccco4)[C@H]3CC[C@@H]2C1=O,–,-25% [at 11.4 µM]
COc1ccc(NC(=O)CSc2nc(C)c3c(c2C#N)CCCC3)cc1,1.12 µM (active),–
CCOC(=O)CSC1=C(C#N)C(c2sccc2C)CC(=O)N1 (configuration not stated),7.94 µM (active),–
COc1ccccc1CN1CC[C@@]2(CCCN(S(=O)(=O)c3ccccc3)C2)C1,–,-26.9%
O=c1c(-c2ccc(Cl)cc2)nc2cncnc2n1Cc1ccccc1Cl,3.98 µM (active),–
CC(=O)N1CCC2(CCN(Cc3ccncc3)CC2)CC1,–,2.56%
O=C(OCc1nc2ccccc2s1)c1ccc(Br)s1,0.447 µM (active),–
NNC(=O)c1nn(-c2ccc(Cl)cc2)ccc1=O,–,86.7%
O=C(CCn1c(=S)[nH]c2ccccc2c1=O)NCCCN1CCOCC1,–,-13.4%
Cc1nc(C(=O)Nc2cccc(Cl)c2Cl)nn1-c1cc(OC(C)C)c(Cl)cc1Cl,7.08 µM (active),–
O=C1CCC(c2ccccc2)=NN1c1nc2ccccc2s1,–,6.12% [at 11.4 µM]
CCCn1c(=O)c2[nH]c(-c3ccc(OCC(=O)NCCN)cc3)nc2n(CCC)c1=O,–,14.9%
CC1=NN(c2ccccc2)C(=O)/C1=C\c1c(C)[nH]n(-c2ccccc2)c1=O,–,-3.54%
O=C(Cc1ccccc1)N/N=C/c1ccccc1OCc1ccc(Cl)cc1,4.47 µM (active),–
CC(=O)N[C@@H]1CONC1=O,–,21.6% [at 11.4 µM]
CCNc1nc(Sc2ccc(C)cc2)cc(C(F)(F)F)n1,11.2 µM (active),–
Cc1noc(C)c1C(=O)N1CCC2(CCCN(C(c3ccccc3)c3ccccc3)C2)CC1,–,-32.8%
CC[N+](C)(C)c1cccc(O)c1,–,3.62%
O=c1c2c(-c3ccc(Cl)cc3)csc2nc2n1CCC2,8.91 µM (active),–

Compound,AC50,"activity, negative = inhibition"
O=S(=O)(c1ccccc1)N1CCC[C@@]2(CCN(Cc3nccs3)C2)C1,7.94 µM (active),–
COCCn1c(=O)cnc2cnc(Oc3ccccc3)nc21,10 µM (active),–
CC1=C(C#N)C(Nc2ccc(Cl)cn2)(C(F)(F)F)C(=O)N1 (configuration not stated),0.794 µM (active),–
Cc1ccc(N2CCN(CCC(=O)O)CC2)cc1,–,10.7% [at 11.4 µM]
CCCCOC(=O)c1ccc(O)cc1,6.31 µM (active),–
CCOC(=O)N/N=C1/C[C@@H](O)[C@@H](O)[C@@H]2[C@@H]3C(=O)N([C@@H](C)c4ccccc4)C(=O)[C@H]3CC[C@H]12,–,12.9% [at 11.4 µM]
CCc1sc(N(C(=O)Cc2ccccc2)c2cccc(F)c2)nc1-c1ccc(C)cc1,2.82 µM (active),–
CNC(=O)[C@H](C)[C@H]1C[C@]1(C)[C@H](NC(=O)OCc1ccccc1)c1ccccc1,1 µM (active),–
CC1CCN(C(NC(=O)c2ccco2)C(=O)c2ccccc2)CC1 (configuration not stated),2 µM (active),–
CC(NC(=O)Cc1ccc(F)cc1)c1ccccc1 (configuration not stated),11.2 µM (active),–
COc1ccc(CNc2ncnc3ccc(-c4ccc(C(=O)N(C)C)cc4)cc23)c(OC)c1,15.8 µM (active),–
CCOC(=O)c1c(N2C(=O)Nc3cc(Cl)c(Cl)cc3N2O)sc2c1CCCCC2,–,-110%
Cc1nc2cnc(N(C)C)nc2n(CCc2ccccc2)c1=O,0.631 µM (active),–
CC(=O)OC[C@@H]1O[C@H](C/C=N\O[C@@H](C)c2cc(-c3c(C)cc(C)cc3C)no2)C=C[C@@H]1OC(C)=O,–,-35.1% [at 11.4 µM]
Cc1ccc([N+](=O)[O-])cc1NC(=S)NC(=O)CC(C)(C)C,4.47 µM (active),–
CSc1nc(C)cc(SC(C(C)=O)C(=O)Nc2ccccc2)n1 (configuration not stated),–,-50.3%
CCCNC(=O)OC[C@@H]1O[C@H](CCO/N=C(\C)CCN2CCCCc3nc(C)c(C)cc32)C=C[C@@H]1Oc1ccc(OC)cc1,–,-12.9% [at 11.4 µM]
CC(=O)OC[C@@H]1O[C@H](C/C=N\O[C@@H](C)CN2CCCCc3nc(C)c(C)cc32)C=C[C@@H]1OC(C)=O,–,34.1% [at 11.4 µM]
CCOCC(=O)Nc1cc(-c2cn3cccnc3n2)ccc1C,–,29.5%
COc1ccc(Nc2cc(=O)n(C3CCCCC3)c(=O)[nH]2)c(OC)c1,10 µM (active),–
Cc1oc(-c2cccs2)[n+]([O-])c1C,inactive,–
COc1cc2c(C(=O)N3CCN(C)CC3)c(C)n(-c3ccccc3)c2cc1Br,28.2 µM (active),–
Cc1cc(C(F)(F)F)n2nc(-c3cnn(C)c3C(F)(F)F)cc2n1,2.82 µM (active),–
C(=C1/CCCC2=C1Nc1ncnn1C2c1ccccc1)/c1ccccc1 (configuration not stated),–,-28.3%
O=[N+]([O-])c1nccn1C[C@H](O)CN1CCCCC1,–,22.6% [at 11.4 µM]
OC[C@@H]1O[C@@H](n2cnc3c(N[C@H]4CCC[C@@H]4O)ncnc32)[C@H](O)[C@H]1O,–,-26.2%

Compound,AC50,"activity, negative = inhibition"
Cc1cc(C)cc(NC(=O)C/C(N)=N/O)c1,–,-15.2%
CC(=O)[C@@]1(O)CC[C@H]2[C@H]3C[C@@H](C)C4=CC(=O)C=C[C@]4(C)[C@@]3(F)[C@@H](O)C[C@]21C,–,-14.6% [at 25.6 µM]
CCOc1ccc(CN(C(=O)c2oc3ccccc3c2C)C2CCS(=O)(=O)C2)cc1 (configuration not stated),1.41 µM (active),–
C[C@@H](C(=O)Nc1ccc2ccccc2c1)[C@@H]1C[C@@]1(C)[C@@H](NS(=O)(=O)c1ccc2ccccc2c1)c1ccccc1,–,15.5%
C=CCSc1nc2ccccc2n1C(=O)/C=C/c1cc(OC)c(OC)c(OC)c1,2.24 µM (active),–
COC(=O)C1=C(C)NC(=O)NC1c1ccsc1 (configuration not stated),–,-26.2%
Cc1noc(C)c1C(=O)N1CCC2(CCCN(Cc3nccs3)C2)CC1,–,-39.5%
O=S(=O)(c1ccc(F)cc1)n1ccc(-c2cnc(-c3ccccc3)s2)n1,8.91 µM (active),–
Cc1c(NC(=O)CSc2nnnn2C)c(=O)n(-c2ccccc2)n1C,–,-10.8%
Cc1ccccc1NC(=S)NC(=O)c1cc(-c2ccccc2)nc2ccccc12,2.82 µM (active),–
c1ccc2c(CSCc3cccc4ccccc34)cccc2c1,0.126 µM (active),–
CO/N=C(/C)CCC(=O)OC[C@@H]1O[C@H](C#Cc2ccccc2)C=C[C@@H]1Oc1ccc(C)cc1,3.98 µM (active),–
COC(=O)CSc1ncc(OC)c(OC)n1,–,4.64%
c1cncc(-c2cncnc2-n2ccnc2)c1,–,-34.8%
FC(F)(F)c1ccc(N2CCOCC2)c(Nc2nc3ccccc3n3cnnc23)c1,3.55 µM (active),–
CC(C)c1ccc(N=c2c([N+](=O)[O-])nn(-c3ccc4c(c3)OCCO4)n2O)cc1,11.2 µM (active),–
CCOC(=O)CCCc1c[nH]c2ccccc12,5.01 µM (active),–
CCCNC(=O)OC[C@@H]1O[C@H](CCO/N=C\[C@@H](C)[C@H](OCc2ccccc2)C(C)C)C=C[C@@H]1Oc1ccc(OC)cc1,3.16 µM (active),–
Cc1ccccc1NC(=O)/C(=C/c1ccccc1)c1ccccc1,10 µM (active),–
Cc1c(N2C(=O)/C(=C3/C(=O)N(C)c4ccccc43)SC2=S)c(=O)n(-c2ccccc2)n1C,2.82 µM (active),–
CC(CO)(CO)Nc1ncnc2ccccc12,–,1.8% [at 11.4 µM]
O=C(O)CCSC1=NCCN1,–,42% [at 11.4 µM]
CN1CCC2(CC1)CCN(S(=O)(=O)c1ccccc1)CC2,–,2.37%
C/C(CCN1CCc2nc(-c3ccccc3)c(-c3ccccc3)cc2C1)=N\O[C@@H](C)c1cn([C@H](CO)Cc2ccccc2)nn1,–,-17.8% [at 11.4 µM] and -16.4% [at 11.4 µM]
